Compound activity (PubChem)
MCF10A rereplic – inducers of DNA re-replication in MCF 10A breast cells; AID 624296; MCF 10A DNA re-replication, Hoechst nuclear intensity, 48 h; 350,000 compounds, 2.9% hits; Potency, µM (top dose mostly 46.1 µM), for inactives: at the highest dose activity, positive = re-replication, usual class: activators; further: potency means the concentration at half of the fitted maximal effect; % of control where 0% means no effect; nearly all actives have a fitted effect of over 50% in size
SW480 rerep – DNA re-replication induction in SW480 cells | 340,000 compounds, 1.8% hits | AID 624297 | SW480 DNA re-replication, Hoechst DNA content imaging, 48 h | Potency, µM (doses to about 46.1 µM), for inactives: at the top dose re-replication activation, hits mostly activators; further: potency means the concentration at half of the fitted maximal effect; % of control where 0% means no effect; nearly all actives have a fitted effect of over 55% in size
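250 cells/well; 23 nL cpd via pin tool; 48 hr, 37 C, 5% CO2; Hoechst 40 min; imager read of total nuclear intensity, ex 405/em 500-530 nm.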
Gal4-VP16 FLuc – Gal4-VP16 reporter inhibition counter-screen | Drosophila S2 Gal4-VP16 UAS-luciferase, luminescence, 20 h | Potency, µM (highest dose often 53.6 µM), without a hit: top-dose activity, negative = inhibition, actives largely listed as inhibitors | 310,000 compounds, 3.5% hits | AID 2546;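 further: Gal4-VP16 expression switched on by copper sulfate through the metallothionein promoter; potency means the concentration at half of the fitted maximal effect; on the % scale 0 is the no-effect control and ±100 the full control effect; nearly all actives have a fitted effect of over 50% in size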
RORgamma inh – ROR gamma (mouse) transcription inhibition; Potency, µM (titrated, usually from 53.6 µM), for the others: at the top dose activity change, negative = inhibition, hits mostly inhibitors; P51450; 310,000 compounds, 5.4% hits; Drosophila S2 Gal4-RORgamma UAS-luciferase reporter, 20 h; further: potency means the concentration at half of the fitted maximal effect; on the % scale 0 is the no-effect control and ±100 the full control effect; nearly all actives have a fitted effect of over 60% in size
Target sequence (P51450 whole entry, looked up, the tested form may be a part): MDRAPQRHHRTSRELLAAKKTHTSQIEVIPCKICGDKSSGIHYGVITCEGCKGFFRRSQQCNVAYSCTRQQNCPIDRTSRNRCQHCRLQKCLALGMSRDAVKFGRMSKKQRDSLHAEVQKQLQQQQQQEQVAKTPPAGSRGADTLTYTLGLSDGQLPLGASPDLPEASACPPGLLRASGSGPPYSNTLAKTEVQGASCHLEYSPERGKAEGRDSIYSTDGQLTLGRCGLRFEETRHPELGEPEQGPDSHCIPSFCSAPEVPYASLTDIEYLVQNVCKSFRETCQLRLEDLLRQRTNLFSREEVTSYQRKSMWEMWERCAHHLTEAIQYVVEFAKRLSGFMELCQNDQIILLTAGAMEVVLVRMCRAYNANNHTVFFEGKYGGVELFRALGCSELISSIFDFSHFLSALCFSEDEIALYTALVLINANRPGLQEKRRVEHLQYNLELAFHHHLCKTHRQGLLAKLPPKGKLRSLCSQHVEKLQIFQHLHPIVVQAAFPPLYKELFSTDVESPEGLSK
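Read-out: Photinus luciferase luminescence; inhibitors lower reporter signal. Insect Schneider cells with Gal4-ROR gamma fusion under metallothionein promoter, UAS reporter; 700 uM final copper sulfate induction, 20 hr, ambient temperature.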
IL1B secr inh – inhibitors of inflammasome signaling (IL-1 beta secretion); AID 743279; THP-1 LPS/ATP IL-1B secretion, AlphaLISA, 16 h; hits give low values; 360,000 compounds, 4.7% hits; activity change, % at 57.5 µM; in the data active means activity change below about -50%; inconclusive means mostly about -30% to -49%; further: on the % scale 0 is the no-effect control and ±100 the full control effect
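THP-1 cells pretreated 1 hr with compounds (up to 57.5 uM final), then stimulated with LPS (250 ng/mL final) plus ATP (1.25 mM final); secreted IL-1B measured by AlphaLISA after 16 hr, decreased signal indicating inhibition.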
An asterisk follows results filed as active; ? = inconclusive; / = not tested or not shown; [ ] = dose if it differs, or a comment. The list is not random: actives were taken first. Their share in the collection is about 11%. Unless noted, the call rests on the fitted dose curve; in most records, active means well fitted curve in the direction sought with a large enough effect; inconclusive means small, poorly fitted or top-dose-only effect, or another doubt; inactive means no such curve, though single readings can be large; an effect the other way counts as inactive or inconclusive.

SMILES	MCF10A rereplic	SW480 rerep	Gal4-VP16 FLuc	RORgamma inh	IL1B secr inh
CSc1cccc(CN2CCCC(CO)(Cc3cccc(Cl)c3)C2)c1 (centres undefined)	-1.1%	-10.2%	-1.4%	6.0%	-7.6
COc1ccc(C(C(=O)NCc2ccccc2)n2c(-c3ccccn3)nc3ccccc32)cc1 (centres undefined)	/	/	/	/	-15.7
COc1cc(/C=N/NC(=O)c2sc(N)c(C#N)c2C)ccc1O	?	0.3%[9.22 µM]	-9.2%	-18.9%	-89.6*
Cn1cnc([N+](=O)[O-])c1Sc1nc2ccccc2[nH]1	?	20.1%	-24.4%	1.6%	-97.3*
O=C(Nc1ccc(S(=O)(=O)NC2=NCCCCC2)cc1)c1ccc(Cl)c([N+](=O)[O-])c1	20.6µM*	2.5%	/	/	-95.9*
Cc1cccc(NC(=S)N(CCCN2CCOCC2)C(C)c2cc3ccccc3o2)c1C (centres undefined)	6.8%	-14.7%	?	10µM*	6.7
COc1ccc(O)c(-c2cc(-c3cccc(Br)c3)n[nH]2)c1	?	-18.8%[9.22 µM]	?	?	-6.0
Cc1ccccc1OCC1CO1 (centres undefined)	/	/	-13.6%	-4.3%	/
COC(=O)C1(C(=O)OC)Cc2ccccc2N(S(=O)(=O)c2ccc(C)cc2)C1CC(C)=O (centres undefined)	/	/	/	/	26.9
CCC(C)(C)n1nnnc1C(c1ccccc1)N1CCN(Cc2ccccc2)CC1 (centres undefined)	0.3%	4.1%	4.3%	6.2%	-6.0
Cc1c(C(=O)N/N=C/c2ccc(-c3ccccc3[N+](=O)[O-])o2)sc(N)c1C#N	14.2%	-78.2%	-56.3%	39.5%[10 µM]	52.2
COc1ccc(Br)cc1S(=O)(=O)NNC(=O)c1c(C)nc2ccccn12	-1.0%	4.9%	-3.8%	39.7%	39.2
Nc1c(Cl)ncnc1N1CCOCC1	-0.2%	1.8%	3.9%	-2.4%	35.8
C=CC(=O)N1c2ccccc2Sc2ccc(NC(=O)OCC)cc21	6.51µM*	?	/	/	-111.7*
O=C(/C=C/c1ccc(Cl)c(Cl)c1)NC1=NCCS1	6.6%	1.2%	?	7.94µM*	-4.3
CN1CCN(S(=O)(=O)c2cccc(C(=O)Nc3cc(C(F)(F)F)ccc3N3CCCCC3)c2)CC1	18.0%	-8.6%	/	/	-52.3*
Cc1cc(C)c2c(N)c(C(=O)N/N=C/c3ccccc3)sc2n1	9.2µM*	13µM*	3.1%	5.1%	-19.0
CC1CC/C(=C\c2ccc3c(c2)OCO3)C(=O)/C1=C/c1ccc2c(c1)OCO2 (centres undefined)	7.31µM*	?	1.0%	2.1%	-54.7*
CC(C)(C)C1(O)CC(C(F)(F)F)=NN1C(=O)Cc1ccc([N+](=O)[O-])cc1 (centres undefined)	18.1%	13.0%	-7.7%	?	0.5
CC/C(=N\NC(=S)Nc1cc(C)ccc1C)c1ccc(OC(F)F)cc1	?	/	-99.7%	?	0.0
CC(C)(C)c1cc(CCC(=O)Nc2ccncc2)cc(C(C)(C)C)c1O	-59.5%	-5.0%	/	/	?
Cc1cccc(C)c1NC(=S)N=Nc1c(O)n(C)c2ccc(S(=O)(=O)N3CCOCC3)cc12	?	1.7%	4.47µM*	1.26µM*	2.3
C#CCn1cc(/C=N/NC(=O)COc2cccc3cccnc23)c2ccccc21	?	17.5%	-13.0%	12.3%	-0.6
O=C(N/N=C/C1CC=CCC1)c1cc2ccccc2cc1O (centres undefined)	?	-4.4%	?	10µM*	76.5
COc1cccc(NC(=O)COC(=O)CCCC2=NS(=O)(=O)c3ccccc3N2)c1	-0.8%	0.7%	2.8%	14.9%	-8.6
SMILES	MCF10A rereplic	SW480 rerep	Gal4-VP16 FLuc	RORgamma inh	IL1B secr inh
COc1ccc(C(CCNCc2ccc(F)cc2)c2ccc(F)cc2)cc1 (centres undefined)	5.17µM*	/	?	?	-28.4
O=c1[nH]nc(-c2ccc(F)cc2)cc1-c1ccccc1	12.0%	-7.0%	-13.3%	26.5%	-72.2*
CC(/C=C/c1ccc(C)o1)=C\C(=O)O	23.1µM*	8.5%	?	20µM*	-18.4
O=c1cc(O)n(-c2ccccc2F)c(=S)[nH]1	-3.4%	-3.5%	1.0%	1.9%	-1.8
O=C(Nc1ccc(F)cc1F)c1csc(-c2ccccc2)n1	?	?	-6.6%	16.5%	0.0
Cc1ccc2nc(SCC(=O)NC(=O)NCc3ccco3)[nH]c2c1	-3.8%	0.3%	17.8µM*	20.6%	-4.1
Cc1ccccc1NC(=S)N(Cc1cccnc1)Cc1ccco1	1.6%	2.8%	?	25.3%	8.0
